Compounds with a hit are over-represented: about 14% of the library has one in this group of screens.
Sm TGR block – S. mansoni TGR enzyme inhibition | purified TGR, DTNB reduction, TNB absorbance 405 nm | Q962Y6 | 360,000 tested, 3% active | Potency, µM (titrated, usually from 114 µM), inactives show at the highest dose activity change, negative = inhibition, most hits filed as inhibitors; note: potency is the fitted concentration of half-maximal effect; nearly all actives have a fitted effect of over 60% in size
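First, TGR (20 nM dispensed) and NADPH were mixed with compound. Second, a 15 min room-temperature incubation followed. Third, further NADPH and then DTNB were added to start the reaction. Finally, TNB absorbance was monitored kinetically.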
Pf growth 96h – P. falciparum growth inhibition at 96 hour, primary screen for plastid delayed-death inhibitors; P. falciparum luciferase reporter growth, 96 h; Potency, µM (titrated, usually from 28.7 µM), without a hit: at the top dose activity change, negative = inhibition, actives largely listed as inhibitors; 320,000 tested, 6.9% active; AID 504834; note: potency is the fitted concentration of half-maximal effect
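Erythrocytes infected with luciferase-expressing P. falciparum were dispensed at 2% hematocrit and 0.05% parasitemia (final), then incubated with compounds 96 hours at 37 C in 5% CO2. Luminescence after detection reagent addition reported growth.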
Pf growth 48h – inhibits P. falciparum growth in the first generation, 48 h. P. falciparum luciferase growth in erythrocytes, 48 h. Potency, µM (doses to about 28.7 µM), inactives show at the top dose activity change, negative = inhibition, actives largely listed as inhibitors. 310,000 tested, 5.9% active. AID 504832; note: potency is the fitted concentration of half-maximal effect
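In quantitative HTS format, infected erythrocytes bearing luciferase-reporter parasites were treated for a single generation at 37 C. Luminescence after adding detection reagent served as the growth measure.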
HCMV antiviral – blocks human cytomegalovirus replication; AID 1259415; activity change, negative = inhibition, % at 57.5 µM; 410,000 tested, 4.5% active; HFF cells, HCMV-luciferase reporter, 72 h; stronger effect = lower value; in the data active = activity change below about -60%; inconclusive = no clear call, values can overlap the other calls; inactive = above about -39%
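Human foreskin fibroblasts infected with luciferase-reporter HCMV at MOI 1 PFU/cell, compounds at two doses. Luciferase measured 72 h post infection; normalized to buffer-only basal and Salinomycin (10uM) controls.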
FBPA Giardia inh – inhibitors of Giardia lamblia fructose-1,6-bisphosphate aldolase | 290,000 tested, 0.71% active | purified Giardia FBPA | Potency, µM (doses to about 59.6 µM), inactives show top-dose activity, negative = inhibition, hits mostly inhibitors; note: potency is the fitted concentration of half-maximal effect; nearly all actives have a fitted effect of over 55% in size
Target sequence (A8B2U2 whole entry, looked up): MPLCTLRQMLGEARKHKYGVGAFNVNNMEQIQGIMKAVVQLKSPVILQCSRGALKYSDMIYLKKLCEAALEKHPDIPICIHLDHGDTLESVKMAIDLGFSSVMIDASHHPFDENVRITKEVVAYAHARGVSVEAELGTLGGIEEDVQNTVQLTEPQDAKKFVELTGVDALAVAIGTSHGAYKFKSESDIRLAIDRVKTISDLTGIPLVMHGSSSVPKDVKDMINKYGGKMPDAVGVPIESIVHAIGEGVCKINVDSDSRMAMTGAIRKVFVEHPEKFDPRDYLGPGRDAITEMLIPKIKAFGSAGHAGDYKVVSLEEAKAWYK
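40 nM FBPA preincubated 10 min at RT with compound (up to 57.5 uM final), then substrate plus GAPDH/TPI/NAD/arsenate coupling and diaphorase/resazurin added. Fluorescence read after 20 min at RT, 525/598 nm.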
* = called active by the depositor; ? = inconclusive; · = not tested or not shown; [ ] = dose if it differs, or a comment. Unless noted, calls come from the whole dose curve; as a rule, active = well fitted curve in the direction sought with a large enough effect; inconclusive = small, poorly fitted or top-dose-only effect, or another doubt; inactive = no such curve, though single readings can be large; an effect the other way counts as inactive or inconclusive. % is set by controls: 0 for no effect and ±100 for the full control effect.

SMILES	Sm TGR block	Pf growth 96h	Pf growth 48h	HCMV antiviral	FBPA Giardia inh
COc1c2c(cc3c1C(NC(N)=O)[N+](C)(C)CC3)OCO2 (centres undefined)	·	·	·	·	4.0%
CCOC(=O)c1sc(NC(=O)c2cccnc2)c(C#N)c1C	-2.7%	?	40.4%	16.9	4.4%
Oc1cccc(/C=N/N=C/c2cccc(O)c2O)c1O	-32.1%	?	13.1µM*	-11.0	-14.6%
Cc1nc2ccc(Cc3ccc4nc(C)[nH]c4c3)cc2[nH]1	-5.7%	10.4µM*	?	-4.1	2.3%
O=C(Nc1ccc2[nH]c3c(c2c1)CCCC3)c1ccco1	44.7µM*	?	3.7µM*	-23.8	?
O=C(Cn1ccnc1[N+](=O)[O-])NCCO	·	-8.8%	4.2%	13.8	-3.0%
Cc1csc2c(N3CCN(C(=O)Nc4ccc(OC(F)(F)F)cc4)CC3)ncnc12	4.8%	?	1.47µM*	-25.1	-19.6%
COc1ccc(/C=C/C(=O)Nc2ccc(Cl)c(Cl)c2)cc1	-0.4%	·	·	-2.7	·
COc1ccc(-c2cn[nH]c2-c2ccc(OCC(=O)NN)cc2O)cc1	0.5%	?	?	?	11.5%
COc1ccc(NC(=S)NCCC(c2ccccc2)c2ccccc2)c(OC)c1	6.6%	?	?	-60.4*	-8.3%
CC1Nc2ncnc(N3CCc4ccccc4C3)c2N(Cc2ccc(Br)cc2)C1=O (centres undefined)	-13.7%	6.57µM*	2.08µM*	-10.9	·
COc1ccc(N2C(=O)CSC23C(=O)N2c4c(cccc43)C(C)=CC2(C)C)cc1 (centres undefined)	-9.0%	7.38µM*	·	-19.1	4.1%
CCCc1nc2c(sc3nc4c(cc32)COC(C)(C)C4)c(=O)n1Cc1ccco1	35.5µM*	·	-0.2%	27.0	-5.9%
CCSc1ncc(Cl)c(C(=O)N(Cc2ccccc2)c2ccc(OC)cc2)n1	-2.4%	·	·	-75.4*	·
COc1ccccc1N(Cc1ccccc1)S(=O)(=O)c1cccc(C(=O)Nc2ccc(C(C)=O)cc2)c1	-0.8%	3.7µM*	?	70.7	3.8%
CC(C)C1O/C(=N/C(=O)Nc2ccc(Cl)c(Cl)c2)NC1=O (centres undefined)	9.6%	?	11.7µM*	-0.2	-9.8%
CC(=O)Nc1ccc(NC(=O)CC(c2ccccc2)c2ccccc2)cc1	-7.1%	133.9%	11.7µM*	8.8	16.7%
COc1ccc(CCNC(=O)COc2coc(CN3c4ccccc4CC3C)cc2=O)cc1OC (centres undefined)	-0.2%	?	9.28µM*	?	·
COc1cc(Cl)c(NS(=O)(=O)c2ccc(-c3ccc(=O)[nH]n3)o2)c(OC)c1	?	56.4%	18.5%	-14.1	·
Nc1nonc1-n1nnc(C(=O)N/N=C/c2cc(Br)cs2)c1-c1ccccc1	10.7%	-29.2%	?	-68.8*	8.2%
CC(C)Cc1nc2sc3c(SCC(N)=O)ncnc3c2c2c1CCC2	-1.1%	-16.2%	-20.9%	1.6	0.8%
C=CCNC1=C(Cl)C(=O)N(c2cccc(Cl)c2Cl)C1=O	-23.7%	18.4%	1.5%	54.6	0.5%
Cc1ccc(C)c(Cn2c(=O)n(Cc3ccccc3)c(=O)c3c2c2cc(C)ccc2n3C)c1	1.5%	·	·	-36.8	·
Cc1cc(C)c(-c2n[nH]c3c2C(c2ccccc2F)N(Cc2ccco2)C3=O)c(O)c1 (centres undefined)	-2.7%	·	·	-73.5*	·
COc1ccc(S(=O)(=O)N2CCOC2CNC(=O)C(=O)NCCc2ccc(S(N)(=O)=O)cc2)cc1 (centres undefined)	-7.7%	?	42.3%	0.0	-1.1%
SMILES	Sm TGR block	Pf growth 96h	Pf growth 48h	HCMV antiviral	FBPA Giardia inh
N#Cc1cn(C2OC(CO)C(O)C2O)c2ncnc(N)c12 (centres undefined)	·	·	·	-99.9*	·
CN(CC(=O)Nc1cccc(F)c1)CC(=O)Nc1cccc(S(=O)(=O)N2CCCCC2)c1	-5.4%	?	11.7µM*	-20.0	·
CC(=O)Nc1ccc(S(=O)(=O)N(CC(=O)O)Cc2ccccc2)cc1	6.5%	·	19.5%	-39.0	15.4%
c1cc2c(c(NCc3ccncc3)c1)CCCC2	-0.6%	·	10.4µM*	-25.6	-11.5%
COc1ccccc1N1CCN(Cc2ccccc2)CC1	2.1%	-3.7%	?	-36.4	-22.6%
CC(=NNC(=S)N1CCN(C2CCCCCC2)CC1)c1ccccn1	·	·	·	-96.5*	·
Clc1ccc2c(c1)C1OCCC1C(c1ccco1)N2 (centres undefined)	31.6µM*	-1.2%[5.75 µM]	93.2%	152.2	-16.4%
COc1ccc(CCC(=O)NCC(=O)OCc2ccccc2)cc1	10.4%	-3.2%	8.1%	39.2	2.2%
O=C(NCc1ccccc1Cl)c1ccc(S(=O)(=O)N2CCCC2)cc1	-2.8%	?	?	41.8	·
Cc1ccccc1CN1CCN(S(=O)(=O)c2ccc(Cl)s2)CC1	0.4%	13.1µM*	12.6%	-5.1	·
Cc1ccc(NC(=S)NC(NC(=O)c2ccco2)C(Cl)(Cl)Cl)cc1 (centres undefined)	?	·	4.65µM*	33.7	-4.3%
CC(=O)Nc1ccc2cnn(C(C)=O)c2c1	·	·	·	4.5	·
Cc1ccc2nc(C3CCCCC3)c(Cc3ccccc3C(F)(F)F)n2c1	·	·	·	-69.8*	·
COc1ccccc1-c1cc(C(F)(F)F)nc(S(=O)(=O)CCCC(=O)Nc2cccnc2Cl)n1	?	8.4%	?	-90.1*	3.4%
CCN1CCN(c2cc(C)c3cc(NC(=O)c4cccc(Cl)c4)ccc3n2)CC1	11.8%	·	·	7.1	·
C/C(=C\COc1ccc2ccc(=O)oc2c1)CC[C@@H](O)C(C)(C)O	1.8%	38.6%	68.6%	56.9	·
CCCCCCCc1cc2c(cn1)C(=O)C(C)(OC(C)=O)C(O)=C2Cl (centres undefined)	·	·	·	·	-5.9%
COCCNC(=O)CN(Cc1ccc(Cl)cc1)S(C)(=O)=O	3.3%	·	15.5%	29.3	2.9%
O=C(NCc1ccco1)C1CCN(c2nnc(-n3cccc3)s2)CC1	-2.7%	7.9%	7.9%	-66.5*	7.7%

Screening results deposited in PubChem by National Center for Advancing Translational Sciences (NCATS).
